Here are results for twelve compounds from PubChem BioAssay.

The nature of experiment [1]: optical density shifts of acrAB sulA E. coli – strain DRC41, OD650, 48 h, E. coli filamentation inducer project, primary screen (AID 1152).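 Also: E. coli MC1000 strain DRC41 lacking acrAB efflux pump and sulA.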 As to conditions: higher = more signal, called active from +8 up or from −8 down.
A short description of experiment [2]: probe aLefty1 binding on compound microarray – biochemical, small-molecule microarray, 635/667 nm fluorescence, primary screen (AID 1153).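 Also: score merges spot fluorescence with signal-to-noise ratio from the scanned slide images.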 The conditions noted are these: higher = more signal.
Experiment [3] is described as follows: plasmodial surface anion channel blockers, osmotic lysis – cell-based, P. falciparum Indochina, OD700, 1 h, primary screen (AID 1154). As to conditions: P. falciparum Indochina infected RBC osmotic lysis, higher = more signal, called active from +8 up or from −8 down.
Experiment [4] in a line: plasmodial surface anion channel blockers, osmotic lysis – cell-based, P. falciparum Indochina, OD700, 2 h, primary screen (AID 1155).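 Also: lysis reports solute entry through the parasite surface anion channel PSAC.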 The conditions noted are these: P. falciparum Indochina infected erythrocytes, higher = more signal, called active from +8 up or from −8 down.
A short description of experiment [5]: changes in parasitized red cell lysis, either direction – P. falciparum Indochina, OD700, 3 h, PSAC antagonist project, primary screen (AID 1156). As to conditions: P. falciparum-infected erythrocytes, osmotic lysis, higher = more signal, called active from +8 up or from −8 down.
Experiment [6] is described as follows: plasmodial surface anion channel blockers, osmotic lysis – cell-based, P. falciparum Indochina, OD700, 18 h, primary screen (AID 1157). The conditions noted are these: P. falciparum Indochina infected erythrocytes, osmotic lysis OD700, 18 h; higher = more signal, called active from +8 up or from −8 down.
Experiment [7] in a line: S6 kinase pathway phospho-S6 level changes – cell-based, A549, cytoblot, luminescence, serum-stimulated, primary screen (AID 1158).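 Also: serum-stimulated A549 lung adenocarcinoma cells; signal is phosphorylated S6 detected by cytoblot immunostaining with HRP secondary.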 The conditions noted are these: 5 h, higher = more signal.
The target of experiment [8] is NADPH oxidase 2 (Homo sapiens) (UniProt P04839). Nature of the experiment: compounds shifting NOX2 Amplex Red fluorescence – cell-based, HEK293-NOX2, PMA-stimulated, NOX inhibitor project, primary screen (AID 1159). Also: test concentration not given here. The conditions noted are these: 45 min, higher = more signal, called active from +8 up or from −8 down.
Experiment [9] has as its target NADPH oxidase 4 (Homo sapiens) (UniProt Q9NPH5). As to the kind of experiment: compounds shifting NOX4 Amplex Red fluorescence – cell-based, HEK293-NOX4, tetracycline-induced, NOX inhibitor project, primary screen (AID 1160). The conditions noted are these: HEK293-NOX4, Amplex Red H2O2 fluorescence, 45 min; higher = more signal, called active from +8 up or from −8 down.

The target of experiment [10] is NADPH oxidase 5 (Homo sapiens) (UniProt Q96PH1). As to the kind of experiment: compounds shifting NOX5 Amplex Red fluorescence – cell-based, HEK293-NOX5, NOX inhibitor project, primary screen (AID 1161). As to conditions: HEK293-NOX5, ionomycin, 45 min, higher = more signal.

Activity calls are given as the source filed them.

NADPH oxidase 2 (Homo sapiens), sequence (P04839 whole entry, looked up): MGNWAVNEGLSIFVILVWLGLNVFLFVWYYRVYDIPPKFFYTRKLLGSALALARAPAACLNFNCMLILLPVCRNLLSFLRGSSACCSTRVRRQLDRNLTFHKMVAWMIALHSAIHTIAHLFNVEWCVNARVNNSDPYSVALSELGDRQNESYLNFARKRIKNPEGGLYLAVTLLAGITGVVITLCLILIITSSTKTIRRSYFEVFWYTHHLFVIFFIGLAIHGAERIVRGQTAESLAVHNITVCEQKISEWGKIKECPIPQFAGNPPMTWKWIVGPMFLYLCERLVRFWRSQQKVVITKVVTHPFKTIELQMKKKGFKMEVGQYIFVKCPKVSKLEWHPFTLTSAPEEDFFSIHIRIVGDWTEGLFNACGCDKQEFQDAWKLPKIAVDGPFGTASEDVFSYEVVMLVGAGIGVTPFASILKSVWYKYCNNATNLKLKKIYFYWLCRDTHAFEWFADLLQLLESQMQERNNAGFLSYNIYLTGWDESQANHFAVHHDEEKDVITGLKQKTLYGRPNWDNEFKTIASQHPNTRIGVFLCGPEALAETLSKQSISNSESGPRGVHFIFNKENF
NADPH oxidase 4 (Homo sapiens), sequence (Q9NPH5 whole entry, looked up): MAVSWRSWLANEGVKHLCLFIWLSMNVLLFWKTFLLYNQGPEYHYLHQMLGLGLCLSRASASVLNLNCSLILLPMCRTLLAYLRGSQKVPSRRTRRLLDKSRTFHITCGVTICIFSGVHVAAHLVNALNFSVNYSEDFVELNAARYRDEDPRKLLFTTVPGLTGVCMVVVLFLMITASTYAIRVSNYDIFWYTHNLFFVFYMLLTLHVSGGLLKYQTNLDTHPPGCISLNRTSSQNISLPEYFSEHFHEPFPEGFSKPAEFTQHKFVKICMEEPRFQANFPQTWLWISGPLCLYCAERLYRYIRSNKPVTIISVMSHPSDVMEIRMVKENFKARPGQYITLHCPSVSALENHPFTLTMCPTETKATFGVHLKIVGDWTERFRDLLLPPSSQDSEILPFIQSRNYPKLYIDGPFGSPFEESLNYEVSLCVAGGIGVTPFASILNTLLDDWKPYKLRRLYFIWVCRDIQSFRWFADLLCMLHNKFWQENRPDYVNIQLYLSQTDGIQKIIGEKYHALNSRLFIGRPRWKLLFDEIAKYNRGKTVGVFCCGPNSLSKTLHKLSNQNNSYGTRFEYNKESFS
NADPH oxidase 5 (Homo sapiens), sequence (Q96PH1 whole entry, looked up): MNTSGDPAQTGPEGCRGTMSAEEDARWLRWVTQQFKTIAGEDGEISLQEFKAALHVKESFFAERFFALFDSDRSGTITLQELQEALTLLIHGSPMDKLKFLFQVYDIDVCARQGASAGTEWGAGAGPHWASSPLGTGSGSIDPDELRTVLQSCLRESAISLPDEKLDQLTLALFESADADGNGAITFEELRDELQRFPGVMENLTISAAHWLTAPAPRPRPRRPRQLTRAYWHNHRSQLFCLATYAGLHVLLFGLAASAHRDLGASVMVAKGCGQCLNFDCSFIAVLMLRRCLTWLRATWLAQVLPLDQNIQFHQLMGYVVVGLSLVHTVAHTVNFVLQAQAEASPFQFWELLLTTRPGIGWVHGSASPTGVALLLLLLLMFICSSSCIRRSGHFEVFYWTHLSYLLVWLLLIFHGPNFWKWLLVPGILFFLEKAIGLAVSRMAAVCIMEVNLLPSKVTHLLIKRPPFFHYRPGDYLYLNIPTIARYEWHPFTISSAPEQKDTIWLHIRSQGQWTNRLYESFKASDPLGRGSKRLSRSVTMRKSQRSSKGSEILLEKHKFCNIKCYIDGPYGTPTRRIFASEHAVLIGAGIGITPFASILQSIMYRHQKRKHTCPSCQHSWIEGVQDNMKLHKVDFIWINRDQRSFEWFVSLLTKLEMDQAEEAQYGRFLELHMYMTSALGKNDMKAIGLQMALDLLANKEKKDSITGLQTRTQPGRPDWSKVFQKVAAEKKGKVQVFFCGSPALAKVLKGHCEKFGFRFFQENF

As to `CCCC[C@@H]1C[C@H]1[C@@H](NC(=O)c1ccco1)c1ccc(C(=O)OC)cc1`, the z-score is -2.59 (inactive) in experiment [1]; 1.59 (inactive) in [3]; 0.501 (inactive) in experiment [4]; 0.394 (inactive) in [5]; 0.323 (inactive) in [6]; -0.0467 in [7]. For the same compound, the z-score in experiment [8] was -1.55 (inactive); in [9], -1.96 (inactive); in [10], 1.82. The compound further yielded a composite z-score in [2] of -0.214.

As for `COc1cc(CO)cc(I)c1O[C@H]1C=C(C(=O)NCCO)C[C@@H](N(CCN2CCOCC2)C(=O)C2CCOC2)[C@@H]1O` (stereo not given in full), the z-score in [1] was 3.66 (inactive); in experiment [3] it was 8.79 (active); in experiment [4], 1.59 (inactive); in experiment [5], 1.89 (inactive); in [6], 0.427 (inactive); in experiment [7] it was 0.432. Moreover, the z-score was -0.568 (inactive) in experiment [8], 1.29 (inactive) in experiment [9] and 0.233 in experiment [10]. In addition, the composite z-score in [2] was -0.319.

Regarding `CCCC[C@H]1OB(O)C[C@H]2C1=C(COc1ccccc1)C[C@H]1C(=O)N(C)C(=O)[C@H]12`, the z-score in experiment [1] was -0.882 (inactive); in experiment [3] it was 1.31 (inactive); in [4], -0.252 (inactive); in experiment [5], -0.761 (inactive); in experiment [6], 0.232 (inactive); in [7] it was -0.149. Moreover, the z-score in [8] was -0.405 (inactive); in experiment [9], 0.509 (inactive); in experiment [10], 0.224. The compound also returned a composite z-score in [2] of -0.0989.

As for `C=CCN1C(=O)[C@]2(O[C@H](CCO)[C@@H]([Si](C)(C)c3ccc(OC)cc3)[C@@H]2C)c2cc(N3CCCCC3=O)ccc21`, the z-score was 0.143 (inactive) in [1]; 4.68 (inactive) in experiment [3]; 2.25 (inactive) in [4]; -0.328 (inactive) in experiment [5]; 1.7 (inactive) in experiment [6]; 1.14 in experiment [7]. The z-score in experiment [8] is 0.972 (inactive); in experiment [9] it was 0.43 (inactive); in experiment [10] it was 0.801. The compound also returned a composite z-score in [2] of 0.0004.

Regarding `COc1ccc(C(O)C2C=CC3C(=O)N(c4ccccc4)C(=O)C3N2Nc2ccccc2F)cc1OCc1ccccc1` (stereo not given), the z-score in experiment [1] is -1 (inactive); in experiment [3] it was 9.5 (active); in experiment [4], 2.5 (inactive); in experiment [5] it was 0.361 (inactive); in experiment [6], 1.17 (inactive); in [7], -1.12. Also, the z-score in experiment [8] is -1.18 (inactive); in [9], -2.79 (inactive); in [10], -1.17. The compound further displayed a composite z-score in experiment [2] of 0.5.

With `CN(C)C(=O)[C@]1(Cc2ccccc2N=[N+]=[N-])N=C(c2ccc(OCCCO)cc2)O[C@@H]1c1ccccc1`, the z-score is 0.327 (inactive) in [1]; 30.2 (active) in [3]; 27.5 (active) in experiment [4]; 2.4 (inactive) in [5]; 2.53 (inactive) in experiment [6]; 1.38 in experiment [7]. For the same compound, the z-score in experiment [8] is -0.906 (inactive); in experiment [9] it was -0.433 (inactive); in experiment [10], -1.67. In experiment [2], the composite z-score worked out at 0.112.

In the case of `COc1ccc(CCNC(=O)[C@@H]2c3ccccc3C(=O)N(C3Cc4ccccc4C3)[C@H]2c2ccc(CO)cc2)cc1`, the z-score in experiment [1] was -0.483 (inactive); in experiment [3], 6.43 (inactive); in [4], 0.65 (inactive); in experiment [5], 0.474 (inactive); in experiment [6] it was 0.183 (inactive); in [7] it was -0.484. The z-score was -3.31 (inactive) in [8], -0.185 (inactive) in [9] and -3.47 in [10]. In experiment [2], the composite z-score was -0.0544.

For the compound `C=CCOC(=O)[C@@H]1[C@H]2C(=O)O[C@H](c3ccccc3)[C@H](c3ccccc3)N2[C@H](c2ccc(OCCOC(=O)[C@@H]3C[C@@H]4C(=O)N[C@@H](CCCC[N+](C)(C)C)C(=O)N4[C@@H]3c3cccc(OCCO)c3)cc2)[C@@]12C(=O)Nc1ccc(I)cc12`, the z-score in experiment [1] is -0.537 (inactive); in [3], 2.82 (inactive); in experiment [4], 2.58 (inactive); in experiment [5], 2.24 (inactive); in experiment [6] it was 1.01 (inactive); in [7], -1.5. Moreover, the z-score was 2.31 (inactive) in experiment [8], 0.862 (inactive) in experiment [9] and 1.3 in experiment [10]. In [2], this compound showed a composite z-score of 0.121.

As to `CC(C)(C)OC(=O)CC[C@]1(C(=O)O)N=C(c2ccc(OCCCO)cc2)O[C@H]1c1ccccc1N=[N+]=[N-]`, the z-score in experiment [1] is 0.234 (inactive); in experiment [3] it was 32.9 (active); in experiment [4], 28.4 (active); in [5], 0.912 (inactive); in [6] it was 6.45 (inactive); in experiment [7] it was -0.466. The figures for the z-score in experiment [8], in experiment [9] and in experiment [10] were 0.7 (inactive), 1.14 (inactive) and 1.31, respectively. This compound had a composite z-score in [2] of 1.58.

For the compound `CCN(CC)c1ccc(N2CC=CC34O[C@@H]5/C=C\CCCOC(=O)C5[C@H]3C(=O)N(CCO)[C@@H]4C2=O)cc1` (stereo not given in full), the z-score in [1] is -0.0626 (inactive); in [3] it was 0.897 (inactive); in experiment [4] it was 0.175 (inactive); in experiment [5], 0.227 (inactive); in experiment [6], 0.041 (inactive); in [7], -0.155. Besides, the z-score in experiment [8] was -0.401 (inactive); in experiment [9] it was -0.72 (inactive); in experiment [10], 0.733. In [2], the composite z-score amounted to 0.0999.

As for `COc1ccc([C@H]2OC[C@@H]3CC4(CC=CC4)C(=O)N32)cc1`, the z-score in experiment [1] is -0.56 (inactive); in [3], 0.486 (inactive); in experiment [4], 0.477 (inactive); in experiment [5], -0.51 (inactive); in [6], 0.136 (inactive); in experiment [7], -0.516. For the same compound, the z-score in experiment [8] was 0.777 (inactive); in experiment [9] it was 0.674 (inactive); in [10] it was 0.291. Moreover, the composite z-score in [2] stood at 0.0406.

Take `COCCOC(=O)N1C(=O)[C@@]2(c3cc(C#CC4(O)CCCCCC4)ccc31)[C@H](c1ccc(O)cc1)N1[C@H](c3ccccc3)[C@H](c3ccccc3)OC(=O)[C@H]1[C@@H]2C(=O)Nc1nc2ccccc2s1`: the z-score in [1] is -0.565 (inactive); in [3], 0.69 (inactive); in experiment [4] it was 1.05 (inactive); in experiment [5], 0.207 (inactive); in [6], 1.39 (inactive); in experiment [7] it was -0.502. For the same compound, the z-score in experiment [8] was 1.75 (inactive); in experiment [9] it was 0.507 (inactive); in experiment [10], 1.07. In experiment [2], this compound had a composite z-score of 1.76.
